# Experimental data taken from PMC11062922 (Nature Chemical Biology, 2023).
# Like-named read-outs stand apart in the source and are kept apart here.
# Legend:
# Settings in all cases: read-out: apparent Kd, n = 1
# PRKAA1 = system: PRKAA1
# PRKAG1 = system: PRKAG1
# PRKD1 = system: PRKD1
# [1] = compound concentrations:100 nM and 1000 nM (sheet 'Lestaurtinib' of Supplementary Table 1),run:Lestaurtinib_02381_R3,Plate:MR004
# [2] = compound concentrations:100 nM and 1000 nM (sheet 'Lestaurtinib' of Supplementary Table 1),run:Lestaurtinib_02422_R1,Plate:MR006
# [3] = compound concentrations:100 nM and 1000 nM (sheet 'Lestaurtinib' of Supplementary Table 1),run:Lestaurtinib_02437_R3,Plate:MR007
# [4] = compound concentrations:100 nM and 1000 nM (sheet 'Lestaurtinib' of Supplementary Table 1),run:Lestaurtinib_02438_R3,Plate:MR008
# [5] = compound concentrations:100 nM and 1000 nM (sheet 'Lestaurtinib' of Supplementary Table 1),run:Lestaurtinib_02443_R3,Plate:MR009
# [6] = compound concentrations:100 nM and 1000 nM (sheet 'Lestaurtinib' of Supplementary Table 1),run:Lestaurtinib_02473_R2,Plate:MR010
# [7] = compound concentrations:100 nM and 1000 nM (sheet 'Lestaurtinib' of Supplementary Table 1),run:Lestaurtinib_02473_R3,Plate:MR010
# [8] = compound concentrations:100 nM and 1000 nM (sheet 'Lestaurtinib' of Supplementary Table 1),run:Lestaurtinib_02482_R2,Plate:MR011
# [9] = compound concentrations:100 nM and 1000 nM (sheet 'Lestaurtinib' of Supplementary Table 1),run:Lestaurtinib_02487_R1,Plate:MR012
# [10] = compound concentrations:100 nM and 1000 nM (sheet 'Lestaurtinib' of Supplementary Table 1),run:Lestaurtinib_02566_R3,Plate:MR014
# [11] = compound concentrations:100 nM and 1000 nM (sheet 'Lestaurtinib' of Supplementary Table 1),run:Lestaurtinib_02584_R2,Plate:MR017
# [12] = compound concentrations:100 nM and 1000 nM (sheet 'Lestaurtinib' of Supplementary Table 1),run:Lestaurtinib_02606_R2,Plate:MR019
# [13] = compound concentrations:100 nM and 1000 nM (sheet 'Lestaurtinib' of Supplementary Table 1),run:Lestaurtinib_02624_R3,Plate:MR020
# [14] = compound concentrations:100 nM and 1000 nM (sheet 'Lestaurtinib' of Supplementary Table 1),run:Lestaurtinib_02724_R3,Plate:MR021
# [15] = compound concentrations:100 nM and 1000 nM (sheet 'Lestaurtinib' of Supplementary Table 1),run:Lestaurtinib_02748_R2,Plate:MR024
# [16] = compound concentrations:100 nM and 1000 nM (sheet 'Lestaurtinib' of Supplementary Table 1),run:Lestaurtinib_02752_R3,Plate:MR025
# [17] = compound concentrations:100 nM and 1000 nM (sheet 'Lestaurtinib' of Supplementary Table 1),run:Lestaurtinib_02768_R3,Plate:MR028
# [18] = compound concentrations:100 nM and 1000 nM (sheet 'Lestaurtinib' of Supplementary Table 1),run:Lestaurtinib_02896_R3,Plate:MR030
# [19] = compound concentrations:100 nM and 1000 nM (sheet 'Lestaurtinib' of Supplementary Table 1),run:Lestaurtinib_02364_R3,Plate:MR002
# [20] = compound concentrations:100 nM and 1000 nM (sheet 'Lestaurtinib' of Supplementary Table 1),run:Lestaurtinib_02601_R1,Plate:MR018
# [21] = compound concentrations:100 nM and 1000 nM (sheet 'Lestaurtinib' of Supplementary Table 1),run:Lestaurtinib_02748_R3,Plate:MR024
substance,measurement,setting,value
Lestaurtinib,potency estimated from few doses,PRKAA1; [1],952 nM
same,potency estimated from few doses,PRKAA1; [2],741 nM
same,potency estimated from few doses,PRKAA1; [3],79.1 nM
same,potency estimated from few doses,"PRKAA1; compound concentrations:100 nM and 1000 nM (sheet 'Lestaurtinib' of Supplementary Table 1),run:Lestaurtinib_02438_R1,Plate:MR008",898 nM
same,potency estimated from few doses,PRKAA1; [4],1600 nM
same,potency estimated from few doses,PRKAA1; [5],762 nM
same,potency estimated from few doses,PRKAA1; [6],944 nM
same,potency estimated from few doses,PRKAA1; [7],74.3 nM
same,potency estimated from few doses,"PRKAA1; compound concentrations:100 nM and 1000 nM (sheet 'Lestaurtinib' of Supplementary Table 1),run:Lestaurtinib_02482_R1,Plate:MR011",1130 nM
same,potency estimated from few doses,PRKAA1; [8],1490 nM
same,potency estimated from few doses,PRKAA1; [9],253 nM
same,potency estimated from few doses,"PRKAA1; compound concentrations:100 nM and 1000 nM (sheet 'Lestaurtinib' of Supplementary Table 1),run:Lestaurtinib_02487_R3,Plate:MR012",737 nM
same,potency estimated from few doses,PRKAA1; [10],1310 nM
same,potency estimated from few doses,"PRKAA1; compound concentrations:100 nM and 1000 nM (sheet 'Lestaurtinib' of Supplementary Table 1),run:Lestaurtinib_02572_R1,Plate:MR015",904 nM
same,potency estimated from few doses,PRKAA1; [11],1310 nM
same,potency estimated from few doses,PRKAA1; [12],1490 nM
same,potency estimated from few doses,PRKAA1; [13],1310 nM
same,potency estimated from few doses,PRKAA1; [14],883 nM
same,potency estimated from few doses,"PRKAA1; compound concentrations:100 nM and 1000 nM (sheet 'Lestaurtinib' of Supplementary Table 1),run:Lestaurtinib_02748_R1,Plate:MR024",858 nM
same,potency estimated from few doses,PRKAA1; [15],956 nM
same,potency estimated from few doses,"PRKAA1; compound concentrations:100 nM and 1000 nM (sheet 'Lestaurtinib' of Supplementary Table 1),run:Lestaurtinib_02752_R1,Plate:MR025",1360 nM
same,potency estimated from few doses,PRKAA1; [16],1210 nM
same,potency estimated from few doses,"PRKAA1; compound concentrations:100 nM and 1000 nM (sheet 'Lestaurtinib' of Supplementary Table 1),run:Lestaurtinib_02766_R1,Plate:MR027",1580 nM
same,potency estimated from few doses,"PRKAA1; compound concentrations:100 nM and 1000 nM (sheet 'Lestaurtinib' of Supplementary Table 1),run:Lestaurtinib_02766_R3,Plate:MR027",1320 nM
same,potency estimated from few doses,"PRKAA1; compound concentrations:100 nM and 1000 nM (sheet 'Lestaurtinib' of Supplementary Table 1),run:Lestaurtinib_02768_R1,Plate:MR028",932 nM
same,potency estimated from few doses,PRKAA1; [17],921 nM
same,potency estimated from few doses,"PRKAA1; compound concentrations:100 nM and 1000 nM (sheet 'Lestaurtinib' of Supplementary Table 1),run:Lestaurtinib_02896_R1,Plate:MR030",784 nM
same,potency estimated from few doses,"PRKAA1; compound concentrations:100 nM and 1000 nM (sheet 'Lestaurtinib' of Supplementary Table 1),run:Lestaurtinib_02896_R2,Plate:MR030",1130 nM
same,potency estimated from few doses,PRKAA1; [18],931 nM
same,potency estimated from few doses,"PRKAA1; compound concentrations:100 nM and 1000 nM (sheet 'Lestaurtinib' of Supplementary Table 1),run:Lestaurtinib_03172_R1,Plate:MR031",1570 nM
same,potency estimated from few doses,"PRKAA1; compound concentrations:100 nM and 1000 nM (sheet 'Lestaurtinib' of Supplementary Table 1),run:Lestaurtinib_03172_R2,Plate:MR031",1330 nM
same,potency estimated from few doses,"PRKAG1; compound concentrations:100 nM and 1000 nM (sheet 'Lestaurtinib' of Supplementary Table 1),run:Lestaurtinib_02339_R2,Plate:MR001",584 nM
same,potency estimated from few doses,"PRKAG1; compound concentrations:100 nM and 1000 nM (sheet 'Lestaurtinib' of Supplementary Table 1),run:Lestaurtinib_02339_R3,Plate:MR001",531 nM
same,potency estimated from few doses,PRKAG1; [19],1000 nM
same,potency estimated from few doses,"PRKAG1; compound concentrations:100 nM and 1000 nM (sheet 'Lestaurtinib' of Supplementary Table 1),run:Lestaurtinib_02367_R3,Plate:MR003",887 nM
same,potency estimated from few doses,"PRKAG1; compound concentrations:100 nM and 1000 nM (sheet 'Lestaurtinib' of Supplementary Table 1),run:Lestaurtinib_02381_R1,Plate:MR004",712 nM
same,potency estimated from few doses,PRKAG1; [1],611 nM
same,potency estimated from few doses,"PRKAG1; compound concentrations:100 nM and 1000 nM (sheet 'Lestaurtinib' of Supplementary Table 1),run:Lestaurtinib_02407_R1,Plate:MR005",924 nM
same,potency estimated from few doses,"PRKAG1; compound concentrations:100 nM and 1000 nM (sheet 'Lestaurtinib' of Supplementary Table 1),run:Lestaurtinib_02407_R2,Plate:MR005",928 nM
same,potency estimated from few doses,"PRKAG1; compound concentrations:100 nM and 1000 nM (sheet 'Lestaurtinib' of Supplementary Table 1),run:Lestaurtinib_02407_R3,Plate:MR005",1150 nM
same,potency estimated from few doses,PRKAG1; [2],131 nM
same,potency estimated from few doses,"PRKAG1; compound concentrations:100 nM and 1000 nM (sheet 'Lestaurtinib' of Supplementary Table 1),run:Lestaurtinib_02437_R2,Plate:MR007",1340 nM
same,potency estimated from few doses,PRKAG1; [3],83.7 nM
same,potency estimated from few doses,PRKAG1; [4],1600 nM
same,potency estimated from few doses,PRKAG1; [5],935 nM
same,potency estimated from few doses,PRKAG1; [6],859 nM
same,potency estimated from few doses,PRKAG1; [7],835 nM
same,potency estimated from few doses,PRKAG1; [8],1580 nM
same,potency estimated from few doses,PRKAG1; [9],365 nM
same,potency estimated from few doses,PRKAG1; [10],79.5 nM
same,potency estimated from few doses,"PRKAG1; compound concentrations:100 nM and 1000 nM (sheet 'Lestaurtinib' of Supplementary Table 1),run:Lestaurtinib_02584_R1,Plate:MR017",798 nM
same,potency estimated from few doses,PRKAG1; [11],936 nM
same,potency estimated from few doses,PRKAG1; [20],963 nM
same,potency estimated from few doses,PRKAG1; [12],1240 nM
same,potency estimated from few doses,"PRKAG1; compound concentrations:100 nM and 1000 nM (sheet 'Lestaurtinib' of Supplementary Table 1),run:Lestaurtinib_02624_R2,Plate:MR020",876 nM
same,potency estimated from few doses,PRKAG1; [13],1320 nM
same,potency estimated from few doses,PRKAG1; [21],1790 nM
same,potency estimated from few doses,"PRKAG1; compound concentrations:100 nM and 1000 nM (sheet 'Lestaurtinib' of Supplementary Table 1),run:Lestaurtinib_02752_R2,Plate:MR025",818 nM
same,potency estimated from few doses,PRKAG1; [16],954 nM
same,potency estimated from few doses,"PRKAG1; compound concentrations:100 nM and 1000 nM (sheet 'Lestaurtinib' of Supplementary Table 1),run:Lestaurtinib_02768_R2,Plate:MR028",1540 nM
same,potency estimated from few doses,PRKAG1; [17],852 nM
same,potency estimated from few doses,"PRKAG1; compound concentrations:100 nM and 1000 nM (sheet 'Lestaurtinib' of Supplementary Table 1),run:Lestaurtinib_02795_R2,Plate:MR022",1330 nM
same,potency estimated from few doses,"PRKAG1; compound concentrations:100 nM and 1000 nM (sheet 'Lestaurtinib' of Supplementary Table 1),run:Lestaurtinib_02802_R1,Plate:MR029",1150 nM
same,potency estimated from few doses,"PRKAG1; compound concentrations:100 nM and 1000 nM (sheet 'Lestaurtinib' of Supplementary Table 1),run:Lestaurtinib_02802_R2,Plate:MR029",1430 nM
same,potency estimated from few doses,PRKAG1; [18],700 nM
same,potency estimated from few doses,"PRKAG1; compound concentrations:100 nM and 1000 nM (sheet 'Lestaurtinib' of Supplementary Table 1),run:Lestaurtinib_03252_R1,Plate:MR032",744 nM
same,potency estimated from few doses,"PRKAG1; compound concentrations:100 nM and 1000 nM (sheet 'Lestaurtinib' of Supplementary Table 1),run:Lestaurtinib_03260_R1,Plate:MR033",860 nM
same,potency estimated from few doses,"PRKAG1; compound concentrations:100 nM and 1000 nM (sheet 'Lestaurtinib' of Supplementary Table 1),run:Lestaurtinib_03260_R2,Plate:MR033",760 nM
same,potency estimated from few doses,PRKD1; [19],131 nM
same,potency estimated from few doses,"PRKD1; compound concentrations:100 nM and 1000 nM (sheet 'Lestaurtinib' of Supplementary Table 1),run:Lestaurtinib_02443_R2,Plate:MR009",226 nM
same,potency estimated from few doses,PRKD1; [5],271 nM
same,potency estimated from few doses,"PRKD1; compound concentrations:100 nM and 1000 nM (sheet 'Lestaurtinib' of Supplementary Table 1),run:Lestaurtinib_02473_R1,Plate:MR010",248 nM
same,potency estimated from few doses,PRKD1; [6],235 nM
same,potency estimated from few doses,"PRKD1; compound concentrations:100 nM and 1000 nM (sheet 'Lestaurtinib' of Supplementary Table 1),run:Lestaurtinib_02496_R2,Plate:MR013",47.1 nM
same,potency estimated from few doses,"PRKD1; compound concentrations:100 nM and 1000 nM (sheet 'Lestaurtinib' of Supplementary Table 1),run:Lestaurtinib_02566_R1,Plate:MR014",253 nM
same,potency estimated from few doses,PRKD1; [11],206 nM
same,potency estimated from few doses,"PRKD1; compound concentrations:100 nM and 1000 nM (sheet 'Lestaurtinib' of Supplementary Table 1),run:Lestaurtinib_02584_R3,Plate:MR017",278 nM
same,potency estimated from few doses,PRKD1; [20],99.8 nM
same,potency estimated from few doses,"PRKD1; compound concentrations:100 nM and 1000 nM (sheet 'Lestaurtinib' of Supplementary Table 1),run:Lestaurtinib_02606_R1,Plate:MR019",131 nM
same,potency estimated from few doses,"PRKD1; compound concentrations:100 nM and 1000 nM (sheet 'Lestaurtinib' of Supplementary Table 1),run:Lestaurtinib_02606_R3,Plate:MR019",135 nM
same,potency estimated from few doses,PRKD1; [14],41.4 nM
same,potency estimated from few doses,"PRKD1; compound concentrations:100 nM and 1000 nM (sheet 'Lestaurtinib' of Supplementary Table 1),run:Lestaurtinib_02741_R1,Plate:MR023",13.3 nM
same,potency estimated from few doses,"PRKD1; compound concentrations:100 nM and 1000 nM (sheet 'Lestaurtinib' of Supplementary Table 1),run:Lestaurtinib_02741_R3,Plate:MR023",17.5 nM
same,potency estimated from few doses,PRKD1; [15],208 nM
same,potency estimated from few doses,PRKD1; [21],254 nM
same,potency estimated from few doses,"PRKD1; compound concentrations:100 nM and 1000 nM (sheet 'Lestaurtinib' of Supplementary Table 1),run:Lestaurtinib_02795_R3,Plate:MR022",193 nM
